Hits are enriched below; roughly 9.3% of the tested compounds scored in any of these assays.
ELG1 genotox – inducers of genotoxicity in HEK293T ELG1-luciferase cells. HEK293T ELG1-luciferase reporter, luminescence, 16 h. Potency, µM (top dose mostly 46 µM), inactives show at the highest dose activity change, positive = activation, hits mostly activators. 330,000 compounds, 1.3% hits; further: % of control where 0% means no effect; nearly all actives have a fitted effect of over 60% in size
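Screening used a luciferase reporter fused to human ELG1 in HEK293T cells. Luminescence was read on a CCD plate imager after 16 hr exposure and 30 min ONE-Glo incubation.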
NPC1 prom act – activators of NPC1 promoter; Potency, µM (highest dose often 9.22 µM), without a hit: at the highest dose activation, most hits filed as activators; Huh7 NPC1 promoter luciferase reporter, 24 h; 320,000 compounds, 2.4% hits; AID 485313; further: % of control where 0% means no effect; nearly all actives have a fitted effect of over 60% in size
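Cells: Huh7 expressing luciferase under the NPC1 promoter, 1500/well. Seeded 2 h, compound added, incubated 24 h at 37 °C. Luciferase reagent, 10 min ambient, then luminescence.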
FLuc modulator – inhibits or activates purified firefly luciferase, miR-21 counter-screen; purified FLuc, Km substrates, luminescence inhibition; Potency, µM (doses to about 57.5 µM), for the others: at the highest dose activity change, negative = inhibition, actives largely listed as inhibitors; 360,000 compounds, 6.9% hits;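 further: plate controls were vehicle for no effect and reference inhibitor for full effect; nearly all actives have a fitted effect of over 55% in size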
Target sequence (P08659 whole entry, looked up): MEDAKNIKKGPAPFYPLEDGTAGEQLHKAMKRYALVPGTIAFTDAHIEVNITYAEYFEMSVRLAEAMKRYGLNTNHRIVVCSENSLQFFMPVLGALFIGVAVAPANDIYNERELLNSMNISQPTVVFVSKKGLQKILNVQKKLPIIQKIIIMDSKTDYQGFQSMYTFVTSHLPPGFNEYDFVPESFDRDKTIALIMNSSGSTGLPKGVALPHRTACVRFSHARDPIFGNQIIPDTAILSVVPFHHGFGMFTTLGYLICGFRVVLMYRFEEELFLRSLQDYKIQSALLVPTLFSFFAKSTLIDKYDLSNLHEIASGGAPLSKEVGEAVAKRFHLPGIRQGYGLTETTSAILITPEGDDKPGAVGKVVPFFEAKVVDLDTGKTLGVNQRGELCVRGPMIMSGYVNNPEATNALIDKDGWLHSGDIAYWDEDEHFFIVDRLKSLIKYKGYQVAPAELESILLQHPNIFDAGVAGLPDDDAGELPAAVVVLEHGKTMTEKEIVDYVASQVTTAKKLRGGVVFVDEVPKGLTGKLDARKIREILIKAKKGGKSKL
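Purified P. pyralis luciferase (10nM final) with 10uM D-luciferin and 10uM ATP (Km levels) in 50mM Tris acetate pH 7.5, 10mM Mg acetate, 0.01% Tween-20, 0.05% BSA; qHTS 6-point titration, ~60 µM downward; luminescence read.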
SMN2 splice enh – SMN2 splice variant enhancement. HEK293 SMN2-luciferase splicing reporter, luminescence, 30-36 h. Potency, µM (series often up to 46.1 µM), inactives show top-dose activity change, positive = activation, actives largely listed as activators. 210,000 compounds, 2.8% hits; further: % of control where 0% means no effect; nearly all actives have a fitted effect of over 55% in size
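HEK293 cells carry an SMN2 minigene-luciferase reporter in which exon 7 inclusion puts luciferase in frame. Cells were seeded at 2000 cells/well, attached for 10-12 hours, then exposed to compounds for 30-36 hours at 37C before ONE-Glo luminescence.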
Rab9 prom act – Rab9 promoter activation | AID 485297 | Huh7 Rab9 promoter-luciferase reporter, luminescence, 24 h | 320,000 compounds, 2.8% hits | Potency, µM (titrated, usually from 9.22 µM), inactives show at the highest dose activation, negative = inhibition, actives largely listed as activators; further: % of control where 0% means no effect; nearly all actives have a fitted effect of over 60% in size
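Stable Rab9-luc Huh7, 1500 cells/well, 2 h settle; cmpd in DMSO, 24 h, 37 °C/5% CO2; luciferase reagent 10 min RT; luminescence.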
ELG1 DNA repair – inhibitors of ELG1-dependent DNA repair in HEK293T cells. HEK293T ELG1-luciferase reporter, luminescence, 16 h; DNA damage induced by 5-fluorouridine. Potency, µM (series often up to 46.1 µM), for the others: at the highest dose activity change, negative = inhibition, hits mostly inhibitors. 330,000 compounds, 2.3% hits. AID 504467; further: on the % scale 0 is the no-effect control and ±100 the full control effect; nearly all actives have a fitted effect of over 55% in size
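Luminescence from the luciferase reporter, measured 30 min after ONE-Glo reagent at room temperature, was the read-out. Beforehand, 2,000 cells per well were exposed for 16 hr at 37 °C to 5-fluorouridine together with compound or vehicle.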
* hit, by the source's call; ? = inconclusive; / = not tested or not shown; [ ] = remark or other dose. The call rests on the fitted dose curve; in most records, active means well fitted curve in the direction sought with a large enough effect; inconclusive means small, poorly fitted or top-dose-only effect, or another doubt; inactive means no such curve, though single readings can be large; an effect the other way counts as inactive or inconclusive. Potency means the concentration at half of the fitted maximal effect.

SMILES	ELG1 genotox	NPC1 prom act	FLuc modulator	SMN2 splice enh	Rab9 prom act	ELG1 DNA repair
c1ccc(-c2noc(-c3ccno3)n2)nc1	9%	16%	-10%	/	28%	?
COc1ccc(CCNC(=S)NC(=O)c2ccccc2)cc1C	0%	-4%	-16%	/	-2%	13µM*
Cc1ccc(-c2nc(N)s[n+]2-c2ccccc2)cc1	-4%	2%	?	-13%	-6%	?
O=C(O)c1cc(-c2ccc3cc4c(cc3c2)OCO4)nc2ccccc12	/	/	/	3.5µM*	/	/
CCC1CCCCN1S(=O)(=O)c1ccc(C(=O)Nc2nnc(C3CC3)o2)cc1 (stereo unspecified)	-26%	0%	0%	/	-3%	?
CC(C)(C)C1CCC(=NNC(=O)c2cc3c(s2)CCCC3)CC1 (stereo unspecified)	-1%	-5%	-2%	-10%	-1%	9%
COc1cccc(Cn2cccc(NC(=O)Nc3cccc(C#N)c3)c2=O)c1	-6%	-9%	-3%	/	-22%	?
Cc1nccn1CC(O)Cn1c2ccccc2c2ccccc21 (stereo unspecified)	1%	-6%	-7%	6%	1%	?
CC(C)(C)c1ccc(/C=C2\Oc3cc(O)ccc3C2=O)cc1	0%	15%	?	/	0%[1.84 µM]	?
CC(=O)N1c2ccc(Cl)cc2C2C=CCC2C1c1cccc2ccccc12 (stereo unspecified)	-5%	-8%	9%	?	0%	23µM*
Fc1ccc(-c2ccc(Nc3cccc(F)c3)nn2)cc1	6%	?	?	/	?	?
Cc1cc(=O)[nH]c(SCC(=O)Nc2nnc(CC(C)C)s2)n1	-1%	0%	3%	-19%	-1%	10%
COCCNC(=O)c1cccc(Nc2nc(-c3ccccc3)c3cc(Cl)ccc3n2)c1	-7%	2%	6%	-29%	-5%	21µM*
O=C(COC(=O)COc1ccccc1)NCCC1=CCCCC1	0%	-3%	-1%	/	2%	16%
Cc1ccnc(NC(=O)c2ccc([N+](=O)[O-])s2)c1	?	3.2µM*	13µM*	/	3.5µM*	?
COc1ccc(NC(=O)CN(C)C(=O)CNC(=O)c2ccc3ccccc3c2)cc1	14%	26%	24µM*	/	?	?
Cc1ccc2oc(=O)c3cnn(CC(=O)NCCc4ccsc4)c3c2c1	3%	4%	4%	-10%	-2%	4%
Cc1ccc(S(=O)(=O)/N=C2\C=C(Nc3ccc(O)cc3)C(=O)c3ccccc32)cc1	-12%	/	/	/	/	10µM*
CC(=O)Oc1ccc(C(=O)Nc2cc(C)on2)cc1	?	?	15µM*	/	?	?
N/C(=N\OC(=O)COc1ccc(Cl)cc1)c1cccnc1	9%	4%	?	19%	1%	?
O=C(O)C1C2C=CC(C2)C1C(=O)Nc1cccc(C(F)(F)F)c1 (stereo unspecified)	1%	-9%	-2%	/	0%	2%
C=CCN(c1ccccc1OC)S(=O)(=O)c1cccc(C(=O)OCC(=O)N2CCOCC2)c1	0%	/	/	/	/	-5%
COc1ccc2oc(C(=O)Nc3nc4ccccc4[nH]3)c(C)c2c1	?	0.35µM*	0.43µM*	/	0.32µM*	?
COc1ccccc1CNC(=O)[C@H](C)NC(=O)C1CCN(C(=O)[C@@H](N)Cc2ccccc2)CC1	4%	3%	1%	/	1%	?
Cc1ccc(C(=O)Nc2ccc3oc(-c4cccnc4)nc3c2)c(Cl)c1	/	/	?	-5%	/	/
SMILES	ELG1 genotox	NPC1 prom act	FLuc modulator	SMN2 splice enh	Rab9 prom act	ELG1 DNA repair
Cc1ccccc1C(=O)Nc1ccccc1C(=O)NC1CC1	-2%	-3%	-1%	/	-3%	6%
COc1ccc(C(=O)N2CCN(c3ccc(NC(=O)c4cccs4)cc3)CC2)cc1	-24%	-6%	-1%	/	1%	12µM*
O=C(Nc1ccccn1)c1csc2c1CCCC2	7.3µM*	?	6.7µM*	13µM*	1.8µM*	?
CCN(CC)c1ccc(/C=N/NC(=O)c2nnn(-c3nonc3N)c2C(C)C)c(O)c1	-10%	-14%	19µM*	/	-34%	26%
c1ccc(-c2csc(N3CCCCCC3)n2)cc1	18µM*	10%	15µM*	?	19%	?
N#Cc1nc(-c2ccccc2Cl)oc1N1CCOCC1	13%	1%	-12%	-1%	8%	15%
CC1CCc2c(sc(NC(=O)Cn3nc(C(=O)O)c4ccccc4c3=O)c2C#N)C1 (stereo unspecified)	5%	12%	12µM*	/	-5%	?
CCCNc1ccc(-c2nc(-c3ccccn3)no2)cc1[N+](=O)[O-]	/	/	-1%	/	/	/
CCOC(=O)c1ccc(N2C(=O)c3n[nH]c(-c4ccco4)c3C2c2ccc([N+](=O)[O-])cc2)cc1 (stereo unspecified)	-18%	-15%	4%	-21%	-8%	23µM*
Cc1ccc(C(=O)/C=C/NNC(=O)c2ccccc2O)cc1	-5%	10%	27µM*	/	7%	13%
CC1(C)Cc2c(sc3c2c(=N)n(Cc2ccco2)c(=O)n3Cc2ccccc2)CO1	0%	-3%	-2%	27%	8%	12µM*
COc1ccccc1C(=O)N1CCN(C(=O)COc2cccc(C)c2)CC1	-1%	0%	3%	-7%	-1%	3%
c1ccc(C2=Nn3c(nnc3-c3cccs3)SC2)cc1	0%	-5%	3%	/	-3%	13%
CCC(C)C(NC(=O)c1ccccc1)C(=O)Nc1ccc(S(=O)(=O)Nc2cc(C)nc(C)n2)cc1 (stereo unspecified)	-1%	-1%	0%	/	-1%	17%
COc1ccc(OC)c(Nc2cc(C)c3ccccc3n2)c1	-5%	-26%	-28%	/	-16%	10%
COc1cc(/C=N/n2cnn(Cc3ccccc3Cl)c2=S)cc(OC)c1OC	-8%	-5%	-3%	-10%	-7%	23µM*
CCN(CC)Cc1ccc(NC(=O)c2sc3cc(Cl)ccc3c2Cl)cc1	5%	9%	?	/	4%	33%

From PubChem BioAssay
